Test results from PubChem BioAssay (NCI).
The panel holds about 83,000 compounds, 20% with a hit somewhere; the sample as a whole holds those more often.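 The endpoint reported here, percent growth, reads 100 for growth as untreated, 0 for no net growth and -100 for all cells dead.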 Values without a mark were called inactive. Active and inactive are the calls of the source. How the source made its calls: active means growth percent below 10; inactive means the rest.

What follows are molecules tested on MDA-MB-231 breast (assay: NCI-60 one-dose screen, 48 h (100 = growth as untreated, 0 = no growth, -100 = all killed)). Details: 10 µM unless noted.
`Cc1nc(Nc2ccc(N)cc2)c2ccccc2n1` gave a growth of 93.9%.
`COc1cccc(/C=C2\COc3ccc(O)cc3C2=O)c1OC` showed a growth of 85.1%.
For `CC(C)c1ccc(NC(=O)Cc2ccc(Nc3ncnc4cc(-c5cnn(CCN(C)C)c5)ccc34)cc2)cc1`, the growth was -77.8% [30 µM] (active).
`O=C1c2cccc3c(-c4ccc(-c5nc6c7ccccc7c7ccccc7c6[nH]5)cc4)ccc(c23)C(=O)N1CCN1CCNCC1` was tested, and the growth was 63.3%.
`O=C1/C(=C/c2ccc([N+](=O)[O-])cc2)COc2ccc(O)c(O)c21` was tested, and the growth was -27.1% (active).
For `Cn1ccnc1C(=O)/C=C/c1ccc(C(=O)Nc2ccc(S(F)(F)(F)(F)F)cc2)cc1`, the growth was 22.4%.
With `COc1ccc(OC)c(C(=O)Nc2cccc(-c3cc(=O)c4ccccc4o3)c2)c1` the growth was 83.4%.
In the case of `C=C1C(=O)O[C@H]2[C@H]1CC/C(COC(=O)/C=C\C(=O)NCc1ccc(Cn3c(=O)sn(CCCI)c3=O)cc1)=C\CC[C@@]1(C)O[C@@H]21`, the growth is reported as -83.3% (active).

Each molecule was assayed on SF-268 CNS in the same assay as above. Details: 10 µM unless noted.
`CCCCC1COc2cccc3c(SCC(=O)N(C)c4cccc(Cl)c4)cc[n+]1c23` (stereo not drawn) was tested, and the growth was 118%.
Work on `COc1ccc(-c2c(N)n[nH]c2-c2ccccc2O)cc1OC` yielded a growth of 100%.
`CCOC(=O)c1sc(-c2ccc(OS(=O)(=O)c3ccc(C(C)(C)C)cc3)c(C=O)c2)nc1C` was tested, and the growth was 32.9%.
For `Cc1nc(Nc2ccc(NC(=S)Nc3ccccc3)cc2)nc2nc(Nc3ccc(S(=O)(=O)O)cc3)[nH]c(=O)c12`, the growth was 106%.
For `COc1ccc(/C=C2\COc3ccc(O)cc3C2=O)c(OC)c1`, the growth was 70.2%.
Molecule `COc1ccc(/C(C)=C(\c2ccc(Cl)cc2)c2ccc(OCCCN(C)C)cc2)cc1F` has a growth of 81.8%.
`Cc1nc(Nc2ccc(NC(=S)Nc3ccccc3)cc2)c2ccccc2n1` gave a growth of 111%.
`C=C1C(=O)O[C@H]2[C@H]1CC/C(COC(=O)/C=C\C(=O)NCc1ccc(Cn3c(=O)sn(-c4ccc(OC)cc4)c3=O)cc1)=C\CC[C@@]1(C)O[C@@H]21` was tested, and the growth was -78.3% (active).
`CN(C)CCn1cc(-c2ccc3c(Nc4ccc(CC(=O)Nc5cccc(F)c5)cc4)ncnc3c2)cn1` was tested, and the growth was -61.7% [30 µM] (active).
For `COc1cc(/C=C/c2nc(Nc3ccc(S(=O)(=O)Nc4cc(C)on4)cc3)c3ccccc3n2)ccc1O`, the growth was 76.1%.
Molecule `COc1ccc(/C(C)=C(\c2ccc(Cl)cc2)c2ccc(OCCN3CCCC3)cc2)cc1F` has a growth of 54.7%.
For `Cc1nc(Nc2ccc(S(=O)(=O)Nc3cc(C)on3)cc2)c2ccccc2n1`, the growth was 99.5%.
Work on `COc1ccc(OC)c(/C=C2\COc3ccc(O)cc3C2=O)c1` yielded a growth of 99.2%.
`CCN(CC)CCOc1ccc(/C(=C(\C)c2ccc(F)c(OC)c2)c2ccc(Cl)cc2)cc1` gave a growth of 53%.
`O[C@H]1CO[C@H]2[C@@H]1OC[C@@H]2Oc1ccc(Nc2ccnc(Nc3ccc(O[C@H]4CO[C@H]5[C@@H]4OC[C@@H]5O)c(Cl)c3)n2)cc1Cl` was tested, and the growth was 16.4%.
`CC(=O)Nc1ccc(-c2cc3c(NCc4ccc(F)cc4)ncnc3s2)cc1` showed a growth of 68%.
Work on `C/C(Cc1ccc(Cl)cc1)=C(/c1ccc(Cl)cc1)c1ccc(OCCN(C)C)cc1` yielded a growth of 85.6%.
For `C=C1C(=O)O[C@H]2[C@H]1CC/C(COC(=O)/C=C\C(=O)NCc1ccc(Cn3c(=O)sn(CCCC)c3=O)cc1)=C\CC[C@@]1(C)O[C@@H]21`, the growth was -64.4% (active).
Work on `Cc1nc(Nc2cccc(NC(=O)Nc3ccc(Cl)cc3)c2)c2ccccc2n1` yielded a growth of 102%.
`COc1ccc(/C=C2\COc3ccc(O)c(O)c3C2=O)c(OC)c1` was tested, and the growth was 54.8%.
For `CCN(CC)CCOc1ccc(/C(=C(\C)c2ccc(OC)c(F)c2)c2ccc(Cl)cc2)cc1`, the growth was 87.4%.
With `C=C1C(=O)O[C@H]2[C@H]1CC/C(COC(=O)/C=C\C(=O)NCc1ccc(Cn3c(=O)sn(-c4ccc(C#N)cc4)c3=O)cc1)=C\CC[C@@]1(C)O[C@@H]21` the growth was -75.2% (active).
In the case of `CN(C)CCN1C(=O)c2cccc3c(-c4ccc(-c5nc6c7ccccc7c7ccccc7c6[nH]5)cc4)ccc(c23)C1=O`, the growth is reported as 105%.
With `c1ccc([P+](CCCc2n(Cc3ccc4ccccc4c3)c3ccccc3[n+]2Cc2ccc3ccccc3c2)(c2ccccc2)c2ccccc2)cc1` the growth was 79%.
Molecule `CCCCS(=O)(=O)Oc1ccc(-c2nc(C)c(C(=O)OCC)s2)cc1C=O` has a growth of 79.3%.
